Molecules are shown by their SMILES. Screen size: about 69,000 compounds; about 8,600 (12%) showed an effect of 50% or more. Many of the other results were omitted from the sample, so strong results are more common in it than they were.

For this assay, the system named is Plasmodium berghei. The assay is described as follows: Screen against P. berghei liver stage (PbLuc), transformed with Luciferase, at 10uM. Format: functional, HepG2. To be noted: tested at 10 uM.
Turning to `CCC[C@H]1CN(Cc2cc(C)no2)C[C@@H]1NC(=O)C1(COC)CCC1`, the INHIBITION came out at 59.3%.

For the compound `CN(C)C(=O)C1CCCN(C(=O)c2ccccc2-n2cc(CN)cn2)C1` (stereo not drawn), the INHIBITION is 50.8%.

In the case of `O=C(CCN1CCOCC1)Nc1cccc(CNCc2ccsc2)c1`, the INHIBITION is recorded as -1.79%.

Take `CSc1nnc(CC2CCN(C(=O)CCc3cccnc3)CC2)n1C`: the INHIBITION turned out to be 51.7%. The figure for `CCCc1cc(N2CCCC2Cn2nc(C)nc2C)n2ncnc2n1` (stereo not drawn) is 53.4%; for `CCc1nc2n(n1)CC(NCc1nc(-c3ccccn3)no1)CC2` (stereo not drawn) it is 4.45%. With `O=C(c1ccccc1)N1CCC[C@]2(C[C@@H](OCc3ccccn3)CO2)C1`, the INHIBITION is recorded as 49.7%. Regarding `Cn1cc(CN2CCCC3(COCCN(c4cccnc4)C3)C2)cn1` (stereo not drawn), the INHIBITION is 32.2%. On to `CCN1CCN(S(=O)(=O)N2CCc3ccccc3C2)[C@H]2CS(=O)(=O)C[C@H]21`, for which the INHIBITION is recorded as -40.4%.

As to `Cc1cnn(CCNCC(=O)NCCOc2ccc(Cl)cc2)c1`, the INHIBITION is given as -0.96%. The figure for `COc1ccccc1OC1CN(C(=O)Cc2c(C)nc(N)nc2C)C1` is 1.71%; for `CN(Cc1noc(C2CC2)n1)C1CCN(Cc2cccc(F)c2F)C1` (stereo not drawn) it is -31.96%. The value for `Cn1cc(C[C@H]2[C@H](O)CCN2CC2CCOCC2)cn1` was 6.6%. The value for `CCNC(=O)NC(=O)CNC1(c2noc(C)n2)CCCC1` was 43.8%. As for `Cc1cnn(CCNCC(O)COc2c(Cl)cccc2Cl)c1` (stereo not drawn), the INHIBITION is reported as -32%. The value for `COCCN1C[C@H]2CCN(C(=O)Nc3ccccc3C)CC[C@H]2S1(=O)=O` was 34.6%.

On to `CC(C)c1cc(C(=O)N2CCOCC2CC(=O)c2ccco2)nn1C` (stereo not drawn), for which the INHIBITION was found to be -4.35%.

As to `Cn1ccc(CN2CCC(COC3CCCC3)CC2)cc1=O`, the INHIBITION came out at 58%. Take `CCc1nc(C2CCCN2Cc2nc(Cc3ccccc3)no2)no1` (stereo not drawn): the INHIBITION was found to be 31.3%. The value for `Cc1ocnc1C(=O)N(C)[C@@H]1CCC[C@@H](N2CCCC2)[C@@H]1O` was 39.3%; that for `NC(=O)c1ccc(N2CCN(Cc3ccc(F)cc3Cl)CC2)nn1` was 81.2%. The value for `Cc1cc(-n2cncn2)n2ncnc2n1` was 47.1%; that for `Cc1cc(C)nc(C2CCCN2S(=O)(=O)N2CCOCC2)n1` (stereo not drawn) was 43.4%; that for `CC(O)CN1CCN(C(=O)c2ccn(-c3ccccc3Cl)n2)CC1` (stereo not drawn) was -12.2%. As to `Cc1nc(C)n(CC2CN(CC(=O)Nc3ccncc3)CCO2)n1` (stereo not drawn), the INHIBITION was 64.1%. With `c1ccc(-n2ccc(CN3CCOC(Cn4cncn4)C3)n2)cc1` (stereo not drawn), the INHIBITION came out at 7.08%. The value for `COc1ccc(OC)c2c(C)cc(N(C)CCCO)nc12` was 51.1%. The figure for `Cc1ccnn1CCC(=O)N1CCOC(CCc2ccccc2)C1` (stereo not drawn) is 44.3%. The figure for `CCN(CC)C(CNC(=O)c1ccnc(N(C)C)c1)c1ccsc1` (stereo not drawn) is 13.3%. As for `c1ccc(CCc2n[nH]c(CCN3CCCCC3)n2)cc1`, the INHIBITION was 38.5%. Consider `COCCN1CC(C(=O)N(CCN(C)C)Cc2ccc(C)s2)CC1=O` (stereo not drawn), for which the INHIBITION is 38.3%. With `O=C(c1cccnc1)N1C[C@H]2CN(Cc3cccc(F)c3)C(=O)[C@H]2C1`, the INHIBITION came to -55.2%.

As for `CN(C)c1ccc(NC(=O)NCc2ccccn2)cn1`, the INHIBITION is 13.9%. The value for `O=C(NC1CCc2ccccc2C1)C1CCN(Cc2ccco2)CC1` (stereo not drawn) was 31%; that for `CS(=O)(=O)N1CCOCC2(CCN(C(=O)c3cnccn3)CC2)C1` was -6.23%; that for `COCC1CC2(CCN(Cc3cccnc3)CC2)CN1c1ncccn1` (stereo not drawn) was 22.2%. The value for `CCCn1nccc1-c1nccnc1CC1CCN(C(C)=O)CC1` was 19.3%; that for `Cc1nnc(CN2C[C@H](NC(=O)CC3CCCC3)[C@@H](C3CC3)C2)s1` was 64.7%; that for `CCN1C(=O)CCCC12CCCN(C(=O)c1cc(C)oc1C)C2` (stereo not drawn) was -17.1%.

In the case of `CN(C)CC1CN(c2cnc3ccccc3n2)CCO1` (stereo not drawn), the INHIBITION stood at 38.8%. The figure for `CN(Cc1ccc(CCC(C)(C)O)cc1)Cc1cccnc1` is 57.1%; for `CCc1nnc(CN(C)c2nc(C3CCCC3)nc3c2cnn3C)o1` it is 1.81%; for `Cc1nc(N2CCCC2)ncc1-c1cc(O)nc(NCC2CCCO2)n1` (stereo not drawn) it is -29.6%. For `COCc1ncc(CN2CCC3(CCNCC3)CC2)cn1`, the INHIBITION came to 18.5%. The value for `CC(C)NC(=O)c1ccc2c(c1)nc1n2CCN(Cc2ccccc2)C1` was 33.3%; that for `Cn1nc(C2CCCC2)c(-c2ccc3c(c2)OCO3)c1N` was 48%; that for `Cc1nc(N)nc(C)c1Cc1nc(C2CC2)n[nH]1` was 32.3%.

`Cc1nc(CN2C(=O)C[C@H]3[C@H]2CCN3CC2CCOC2)cs1` (stereo partly drawn): the INHIBITION was 56.6%. With `c1cncc(CO[C@H]2CO[C@@]3(CCN(Cc4ccoc4)C3)C2)c1`, the INHIBITION is reported as -0.79%. Take `CNC(=O)C1(C)CCCN1Cc1cnn(C)c1C` (stereo not drawn): the INHIBITION is reported as 37.8%. Take `Cc1cn2c(=O)c(-c3ccnc(N(C)C4CCCCC4)n3)cnc2s1`: the INHIBITION is reported as 90.1%. The figure for `Cn1cc(-c2nnn3c2COC(CNCC2CCOCC2)C3)cn1` (stereo not drawn) is 5.67%; for `Cn1cccc1C(=O)N1CCC2(CC1)CN(c1ccccc1)C(=O)CO2` it is 33.4%.

Source of the values: ChEMBL document CHEMBL4513216, “Probing the Open Global Health Chemical Diversity Library for Multistage-Active Starting Points for Next-Generation Antimalarials” (ACS Infect Dis, 2020).
